Measured values: PubChem BioAssay (NCI)
Compounds without any hit were thinned out: in the full panel of roughly 83,000, 20% have a hit.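 In brief: 96-well plates, 48 h treatment, single concentration, percent growth endpoint.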 Values without a mark were called inactive. Activity calls are given as the source filed them. The calls were made as follows: active = growth percent below 10; inactive = the rest.

Key:
Experiment in all cases: NCI-60 one-dose screen, 48 h (100 = growth as untreated, 0 = no growth, -100 = all killed)
Conditions in all cases: 10 µM unless noted
HCT-15 colon = test system: HCT-15 colon
HT29 colon = test system: HT29 colon
SNB-75 CNS = test system: SNB-75 CNS
SNB-19 CNS = test system: SNB-19 CNS
U251 CNS = test system: U251 CNS
PC-3 prostate = test system: PC-3 prostate
SK-MEL-5 melanoma = test system: SK-MEL-5 melanoma
UACC-62 melanoma = test system: UACC-62 melanoma
LOX IMVI melanoma = test system: LOX IMVI melanoma
SK-MEL-28 melanoma = test system: SK-MEL-28 melanoma
SK-MEL-2 melanoma = test system: SK-MEL-2 melanoma
EKVX NSCLC = test system: EKVX NSCLC
SN12C renal = test system: SN12C renal
UO-31 renal = test system: UO-31 renal
TK-10 renal = test system: TK-10 renal
ACHN renal = test system: ACHN renal
CAKI-1 renal = test system: CAKI-1 renal
A498 renal = test system: A498 renal
CCRF-CEM leukemia = test system: CCRF-CEM leukemia
MOLT-4 leukemia = test system: MOLT-4 leukemia

Question: `[2H]C([2H])([2H])Oc1c(F)cccc1/C=C/C(=O)/C=C(O)/C=C/c1cccc(F)c1OC([2H])([2H])[2H]` was tested. Which growth (HCT-15 colon) did it give?
Answer: 81.4%

Question: And the growth (HT29 colon)?
Answer: 103%

Question: What about the growth (SNB-75 CNS) of the same molecule?
Answer: 114%

Question: What about the growth (SNB-19 CNS) of the same molecule?
Answer: 94.4%

Question: What about the growth (U251 CNS) of the same molecule?
Answer: 87.8%

Question: What about the growth (PC-3 prostate) of the same molecule?
Answer: 88.4%

Question: And the growth (SK-MEL-5 melanoma)?
Answer: 101%

Question: And the growth (UACC-62 melanoma)?
Answer: 92%

Question: And the growth (LOX IMVI melanoma)?
Answer: 85.8%

Question: And the growth (SK-MEL-28 melanoma)?
Answer: 98.1%

Question: What about the growth (SK-MEL-2 melanoma) of the same molecule?
Answer: 101%

Question: What about the growth (EKVX NSCLC) of the same molecule?
Answer: 107%

Question: And the growth (SN12C renal)?
Answer: 93.4%

Question: And the growth (UO-31 renal)?
Answer: 97.8%

Question: What about the growth (TK-10 renal) of the same molecule?
Answer: 114%

Question: And the growth (ACHN renal)?
Answer: 104%

Question: And the growth (CAKI-1 renal)?
Answer: 103%

Question: And the growth (A498 renal)?
Answer: 109%

Question: What about the growth (CCRF-CEM leukemia) of the same molecule?
Answer: 90.9%

Question: What about the growth (MOLT-4 leukemia) of the same molecule?
Answer: 77.7%

Question: Which results are given for `COc1ccc2c(O)cc3c(c2c1)[C@H](CCl)CN3C(=O)c1cc2cc(NC(=O)CCN3CCOCC3)ccc2[se]1`?
Answer: growth (HCT-15 colon): 0% (active); growth (HT29 colon): -39.8% (active); growth (SNB-75 CNS): -87.8% (active); growth (SNB-19 CNS): -76.2% (active); growth (U251 CNS): -85.7% (active); growth (PC-3 prostate): 74.1%; growth (SK-MEL-5 melanoma): -85.9% (active); growth (UACC-62 melanoma): -76.4% (active); growth (LOX IMVI melanoma): -62.5% (active); growth (SK-MEL-28 melanoma): -58.7% (active); growth (SK-MEL-2 melanoma): -84.3% (active); growth (EKVX NSCLC): -59.3% (active); growth (SN12C renal): -88.1% (active); growth (UO-31 renal): -46.9% (active); growth (TK-10 renal): -32.2% (active); growth (ACHN renal): -1.81% (active); growth (CAKI-1 renal): -26.3% (active); growth (A498 renal): -90.9% (active); growth (CCRF-CEM leukemia): 76%; growth (MOLT-4 leukemia): 74.2%

Question: With `Cc1ccc(S(=O)(=O)N(CCC(=O)O)c2ccccc2)cc1` as the molecule, how does the growth (HCT-15 colon) read?
Answer: 102%

Question: And the growth (HT29 colon)?
Answer: 110%

Question: And the growth (SNB-75 CNS)?
Answer: 118%

Question: And the growth (SNB-19 CNS)?
Answer: 109%

Question: And the growth (U251 CNS)?
Answer: 102%

Question: What about the growth (PC-3 prostate) of the same molecule?
Answer: 101%

Question: And the growth (SK-MEL-5 melanoma)?
Answer: 112%

Question: And the growth (UACC-62 melanoma)?
Answer: 104%

Question: And the growth (LOX IMVI melanoma)?
Answer: 97.3%

Question: What about the growth (SK-MEL-28 melanoma) of the same molecule?
Answer: 119%

Question: What about the growth (SK-MEL-2 melanoma) of the same molecule?
Answer: 109%

Question: And the growth (EKVX NSCLC)?
Answer: 108%

Question: And the growth (SN12C renal)?
Answer: 109%

Question: What about the growth (UO-31 renal) of the same molecule?
Answer: 106%

Question: And the growth (TK-10 renal)?
Answer: 119%

Question: And the growth (ACHN renal)?
Answer: 106%

Question: What about the growth (CAKI-1 renal) of the same molecule?
Answer: 93.9%

Question: And the growth (A498 renal)?
Answer: 81.3%

Question: What about the growth (CCRF-CEM leukemia) of the same molecule?
Answer: 94.4%

Question: And the growth (MOLT-4 leukemia)?
Answer: 106%

Question: What does the source list for `Cc1cc(C)n(C(=O)CSc2nc3sc4c(c3c(=O)n2-c2ccccc2)CCCCC4)n1`?
Answer: growth (HCT-15 colon): 103%; growth (HT29 colon): 105%; growth (SNB-75 CNS): 89.6%; growth (SNB-19 CNS): 95.4%; growth (U251 CNS): 97.4%; growth (PC-3 prostate): 99%; growth (SK-MEL-5 melanoma): 93%; growth (UACC-62 melanoma): 95.6%; growth (LOX IMVI melanoma): 98.9%; growth (SK-MEL-28 melanoma): 110%; growth (SK-MEL-2 melanoma): 98.3%; growth (EKVX NSCLC): 97%; growth (SN12C renal): 91.9%; growth (UO-31 renal): 90.6%; growth (TK-10 renal): 101%; growth (ACHN renal): 100%; growth (CAKI-1 renal): 95.2%; growth (A498 renal): 99.5%; growth (CCRF-CEM leukemia): 95.5%; growth (MOLT-4 leukemia): 95.2%

Question: What does the source list for `COCCNC(=O)Cc1cc(-c2ccc(Cl)cc2)n(-c2ccccc2)c1C`?
Answer: growth (HCT-15 colon): 81.8%; growth (HT29 colon): 84.8%; growth (SNB-75 CNS): 68.5%; growth (SNB-19 CNS): 79.2%; growth (U251 CNS): 84.5%; growth (PC-3 prostate): 81%; growth (SK-MEL-5 melanoma): 79.3%; growth (UACC-62 melanoma): 59.4%; growth (LOX IMVI melanoma): 85.5%; growth (SK-MEL-28 melanoma): 103%; growth (SK-MEL-2 melanoma): 90.7%; growth (EKVX NSCLC): 85.4%; growth (SN12C renal): 87.6%; growth (UO-31 renal): 71.1%; growth (TK-10 renal): 95.3%; growth (ACHN renal): 92.5%; growth (CAKI-1 renal): 73.5%; growth (A498 renal): 89.9%; growth (CCRF-CEM leukemia): 88.1%; growth (MOLT-4 leukemia): 90%

Question: Which results are given for `CCOC(=O)CC1CSC(N/N=C/c2ccc(O)cc2)=N1` (stereo not given)?
Answer: growth (HCT-15 colon): 100%; growth (HT29 colon): 106%; growth (SNB-75 CNS): 93.4%; growth (SNB-19 CNS): 106%; growth (U251 CNS): 98.9%; growth (PC-3 prostate): 89.5%; growth (SK-MEL-5 melanoma): 102%; growth (UACC-62 melanoma): 102%; growth (LOX IMVI melanoma): 99%; growth (SK-MEL-28 melanoma): 107%; growth (SK-MEL-2 melanoma): 95.1%; growth (EKVX NSCLC): 103%; growth (SN12C renal): 105%; growth (UO-31 renal): 89.7%; growth (TK-10 renal): 91.5%; growth (ACHN renal): 105%; growth (CAKI-1 renal): 94.6%; growth (A498 renal): 108%; growth (CCRF-CEM leukemia): 115%; growth (MOLT-4 leukemia): 107%

Question: For `COC1CC(O)C2=C(CC3C(/C(C)=C\CC=C(C)C)CCC3(C)O2)C1=O` (stereo not given), which growth (HCT-15 colon) is on record?
Answer: 110%

Question: What about the growth (HT29 colon) of the same molecule?
Answer: 99.4%

Question: And the growth (SNB-75 CNS)?
Answer: 107%

Question: What about the growth (SNB-19 CNS) of the same molecule?
Answer: 103%

Question: What about the growth (U251 CNS) of the same molecule?
Answer: 99%

Question: What about the growth (PC-3 prostate) of the same molecule?
Answer: 93.6%

Question: What about the growth (SK-MEL-5 melanoma) of the same molecule?
Answer: 99.2%

Question: What about the growth (UACC-62 melanoma) of the same molecule?
Answer: 94.9%

Question: What about the growth (LOX IMVI melanoma) of the same molecule?
Answer: 106%

Question: And the growth (SK-MEL-28 melanoma)?
Answer: 119%

Question: What about the growth (SK-MEL-2 melanoma) of the same molecule?
Answer: 96.9%

Question: What about the growth (EKVX NSCLC) of the same molecule?
Answer: 105%

Question: And the growth (SN12C renal)?
Answer: 107%

Question: What about the growth (UO-31 renal) of the same molecule?
Answer: 89.6%

Question: What about the growth (TK-10 renal) of the same molecule?
Answer: 92.4%

Question: What about the growth (ACHN renal) of the same molecule?
Answer: 111%

Question: What about the growth (CAKI-1 renal) of the same molecule?
Answer: 107%

Question: What about the growth (A498 renal) of the same molecule?
Answer: 103%

Question: And the growth (CCRF-CEM leukemia)?
Answer: 88.1%

Question: What about the growth (MOLT-4 leukemia) of the same molecule?
Answer: 92.2%

Question: How did the growth (HCT-15 colon) turn out when `O=c1oc2ccccc2cc1-c1nn(-c2ccccc2)cc1/C=N/Nc1nc(-c2ccccc2)c(N=Nc2ccccc2)s1` was run?
Answer: 41.9%

Question: And the growth (HT29 colon)?
Answer: 31.5%

Question: And the growth (SNB-75 CNS)?
Answer: 26.6%

Question: What about the growth (SNB-19 CNS) of the same molecule?
Answer: 85.1%

Question: And the growth (U251 CNS)?
Answer: 47.6%

Question: What about the growth (PC-3 prostate) of the same molecule?
Answer: 82.1%

Question: And the growth (SK-MEL-5 melanoma)?
Answer: 79.7%

Question: And the growth (UACC-62 melanoma)?
Answer: 59.8%

Question: And the growth (LOX IMVI melanoma)?
Answer: 70%

Question: And the growth (SK-MEL-28 melanoma)?
Answer: 89%

Question: And the growth (SK-MEL-2 melanoma)?
Answer: 64.9%

Question: And the growth (EKVX NSCLC)?
Answer: 82.3%

Question: And the growth (SN12C renal)?
Answer: 103%

Question: And the growth (UO-31 renal)?
Answer: 73.4%

Question: And the growth (TK-10 renal)?
Answer: 95.1%

Question: And the growth (ACHN renal)?
Answer: 92.9%

Question: And the growth (CAKI-1 renal)?
Answer: 62.8%

Question: What about the growth (A498 renal) of the same molecule?
Answer: 70.2%

Question: And the growth (CCRF-CEM leukemia)?
Answer: 69.7%

Question: And the growth (MOLT-4 leukemia)?
Answer: 53.5%
